Inconclusive results are not listed. Calls of active or inactive are those of the source. Calls follow the shape of the dose curve; as a rule, active = well fitted curve in the direction sought with a large enough effect; inconclusive = small, poorly fitted or top-dose-only effect, or effect the other way, or another doubt; inactive = no such curve, though single readings can be large or run the other way.
Molecular target: Pyruvate kinase PKLR (Homo sapiens) (UniProt P30613)
Assay: Secondary Concentration-Response Assay for Activators of Human Reticulocyte Pyruvate Kinase: for Probe SAR
Settings: purified hPK-R, ATP production, Kinase-Glo luminescence; series mostly up to 57.5 µM
Text: NIH Chemical Genomics Center [NCGC]
Wael M. Rabeh, Lyudmila Nedyalkova and Hee-Wan Park [Structural Genomics Consortium, 100 College St. Toronto, Ontario, Canada]
Human pyruvate kinase reticulocyte (hPK-R) enzyme was supplied as a highly purified (>95% pure) preparation from Structural Genomics Consortium in Toronto (Ontario, Canada) and assayed for its ability to generate ATP from ADP using phosphoenolpyruvate (PEP) as a substrate. ATP generation was detected in a coupled reaction by luciferase-mediated luminescence, an ATP-dependent process. Pyruvate kinase substrates, PEP and ADP, were present in the assay at Km and approximately 10-fold below Km respectively. The enzyme was assayed at an intermediate level of activity to screen for both inhibitors and activators.
NCGC Assay Protocol Summary for R-isoform
Three uL of substrate mix (at r.t.) in assay buffer (50 mM Imidazole pH7.2, 50 mM KCl, 7 mM MgCl2, 0.01% Tween 20, 0.05% BSA) was dispensed into white solid bottom 1,536 well microtiter plates so that the final concentrations of substrates in the assay were 0.1 mM ADP and 0.5 mM PEP. 23 nL of compound were delivered by a pin tool and 1 uL of enzyme mix (final concentration of 0.1 nM) in assay buffer (4 degree Celsius) was added. Plates were incubated at room temperature for 1 hour. Two uL of detection mix (Kinase-Glo, Promega; at 4 degree Celsius protected from light) was added and luminescence read by a ViewLux (Perkin Elmer) at 1 second exposure/plate. Data were normalized to the uninhibited (row 31). Additionally, a no enzyme and 5-fold enzyme control was dispensed in row 32, split equally between the two conditions.

Pyruvate kinase PKLR (Homo sapiens), sequence (P30613 whole entry, looked up): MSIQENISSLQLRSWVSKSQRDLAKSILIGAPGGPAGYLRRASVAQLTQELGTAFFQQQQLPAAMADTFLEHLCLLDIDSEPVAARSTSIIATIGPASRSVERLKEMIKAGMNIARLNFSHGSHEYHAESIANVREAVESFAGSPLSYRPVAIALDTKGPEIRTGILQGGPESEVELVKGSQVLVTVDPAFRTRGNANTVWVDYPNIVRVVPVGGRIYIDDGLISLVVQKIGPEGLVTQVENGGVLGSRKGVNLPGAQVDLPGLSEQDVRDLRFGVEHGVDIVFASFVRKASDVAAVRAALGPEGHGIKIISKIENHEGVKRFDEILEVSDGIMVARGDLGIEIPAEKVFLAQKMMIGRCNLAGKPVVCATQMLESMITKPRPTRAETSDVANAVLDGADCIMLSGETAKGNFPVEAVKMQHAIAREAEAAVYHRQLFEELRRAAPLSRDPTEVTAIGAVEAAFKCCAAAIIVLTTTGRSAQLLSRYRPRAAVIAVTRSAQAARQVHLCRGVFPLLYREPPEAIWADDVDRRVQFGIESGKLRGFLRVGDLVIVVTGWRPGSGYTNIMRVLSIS

outcome, inactive:
O=C1CCc2cc(S(=O)(=O)Nc3ccc(Cl)c(Cl)c3)ccc2N1, O=C1CCc2cc(S(=O)(=O)Nc3ccc(-c4ccccc4)cc3)ccc2N1, N#Cc1ccc(NS(=O)(=O)c2ccc3c(c2)CCC(=O)N3)cc1, Cc1ccc(Cl)cc1NS(=O)(=O)c1cc2c(cc1Cl)CCC(=O)N2, O=C1CCc2cc(S(=O)(=O)Nc3cccc(-c4ccccc4)c3)ccc2N1, O=C1CCc2cc(S(=O)(=O)Nc3cccc(Br)c3)ccc2N1, Cc1c(Cl)cccc1NS(=O)(=O)c1cc2c(cc1F)NC(=O)CC2, O=C1c2ccccc2C(=O)N1c1ccncc1, Cc1cccc(NS(=O)(=O)c2ccc3c(c2)CCC(=O)N3)c1, COc1ccc(NS(=O)(=O)c2ccc3c(c2)CCC(=O)N3)cc1, CN(C)c1cccc(S(=O)(=O)N2CCN(S(=O)(=O)c3ccc4c(c3)OCCO4)CC2)c1, Cc1cc(NS(=O)(=O)c2ccc3c(c2)CCC(=O)N3)ccc1F, O=C1CCc2cc(S(=O)(=O)Nc3cccc4ccccc34)ccc2N1, Nc1cccc(S(=O)(=O)N2CCCN(S(=O)(=O)c3ccc4c(c3)OCCO4)CC2)c1, O=C1CCc2cc(S(=O)(=O)Nc3ccccc3-c3ccccc3)ccc2N1, O=C1CCc2cc(S(=O)(=O)Nc3cccc(Oc4ccccc4)c3)ccc2N1, O=C1c2ccccc2C(=O)N1c1cccc2ncccc12, O=C1c2ccccc2C(=O)N1c1cccnc1, COc1cc(N2C(=O)c3ccccc3C2=O)c2ncccc2c1, Cc1ccc(C)c(OC2=NS(=O)(=O)c3ccccc32)c1, Cc1ccc(N2C(=O)c3ccccc3C2=O)c(C)c1, CNc1cccc(S(=O)(=O)N2CCCN(S(=O)(=O)c3ccc4c(c3)OCCO4)CC2)c1, Cc1ccc(C)c(SC2=NS(=O)(=O)c3cc(C(=O)NCc4ccccc4)ccc32)c1, O=C1NS(=O)(=O)c2ccccc21, Cc1cc(N2C(=O)c3ccccc3C2=O)no1, O=C1c2ccccc2C(=O)N1C1CCCCC1, Cc1ccc(NS(=O)(=O)c2ccc3c(c2)CCC(=O)N3)cc1, COC(=O)c1ccc2c(c1)S(=O)(=O)N=C2Sc1cc(C)ccc1C, COc1cccc(Cn2ncc3c4sc(S(C)=O)cc4n(C)c3c2=O)c1 (stereo not given), O=C1CCc2cc(S(=O)(=O)Nc3ccc(Cl)cc3)ccc2N1, COc1ccccc1NS(=O)(=O)c1ccc2c(c1)CCC(=O)N2, O=C1c2ccccc2C(=O)N1c1nccs1, O=C1c2ccccc2C(=O)N1Cc1ccccn1, O=C1CCc2cc(S(=O)(=O)Nc3cc(F)cc(Cl)c3)c(F)cc2N1, O=C1c2ccccc2C(=O)N1c1cncc2ccccc12, Cc1ccccc1NS(=O)(=O)c1ccc2c(c1)CCC(=O)N2, O=C1c2ccccc2C(=O)N1c1cccc2cccnc12, O=C1CCc2cc(S(=O)(=O)Nc3cccc(B(O)O)c3)ccc2N1, O=C1CCc2cc(S(=O)(=O)Nc3cccc(Cl)c3)ccc2N1, O=C1CCc2cc([S+](=O)([O-])Nc3ccc(N[S+](=O)([O-])c4ccc5c(c4)CCC(=O)N5)cc3)ccc2N1

From PubChem BioAssay AID2534 (National Center for Advancing Translational Sciences (NCATS), 2010)
